Consider 10 molecules from PubChem BioAssay (NCI).

Each structure is given as a SMILES string. About 83,000 compounds went through this panel and 20% of them were active in at least one assay; those are over-represented in the sample as a whole.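 48-hour exposure, single concentration, 96-well plates; percent growth endpoint where 0 means no net growth. Active: below 10.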 A number with no mark means an inactive call. Active and inactive are the calls of the source.

What all share (assay): NCI-60 one-dose screen, 48 h (100 = growth as untreated, 0 = no growth, -100 = all killed)
The subject of one test is SK-MEL-2 melanoma. Particulars: 10 µM.
The subject of the next test is SN12C renal. Particulars: 10 µM.
For a further test, the system named is UO-31 renal. Particulars: 10 µM.
The subject of a further test is TK-10 renal. The following applies: 10 µM unless noted.
The next test has as its system ACHN renal. The following applies: 10 µM.
For a further test, the system named is CAKI-1 renal. The following applies: 10 µM.
Another test deals with CCRF-CEM leukemia. The following applies: 10 µM.
The subject of the next test is MOLT-4 leukemia. Particulars: 10 µM.
In the next test the test system is RPMI-8226 leukemia. The following applies: 10 µM.
A further test has as its system OVCAR-8 ovarian. The following applies: 10 µM.
Another test has as its system OVCAR-5 ovarian. Particulars: 10 µM.
In a further test the test system is OVCAR-4 ovarian. Particulars: 10 µM.
For another test, the system named is SK-OV-3 ovarian. The following applies: 10 µM.
A further test relates to IGROV1 ovarian. The following applies: 10 µM.
The next test deals with OVCAR-3 ovarian. Particulars: 10 µM.
A further test relates to HS 578T breast. The following applies: 10 µM.
In the next test the test system is NCI/ADR-RES ovarian. The following applies: 10 µM.
The next test deals with A498 renal. The following applies: 10 µM.
For a further test, the system named is SR leukemia. The following applies: 10 µM.

As for `C=C[Si](OC(C)=O)(OC(C)=O)OC(C)=O`, the growth is 109% in the test on SK-MEL-2 melanoma; 110% in the test on SN12C renal; 79.3% in the test with UO-31 renal; 105% in the test with TK-10 renal; 97.3% with ACHN renal; 96.4% with CAKI-1 renal. For the same molecule, the growth was 88% with CCRF-CEM leukemia; 98.3% in the test with MOLT-4 leukemia; 95.9% with RPMI-8226 leukemia; 109% in the test with OVCAR-8 ovarian; 115% with OVCAR-5 ovarian; 110% in the test on OVCAR-4 ovarian. The growth with SK-OV-3 ovarian is 96.7%; in the test with IGROV1 ovarian it was 97.2%; in the test with OVCAR-3 ovarian, 108%; with HS 578T breast, 107%; in the test with NCI/ADR-RES ovarian, 104%.

On to `COC(=O)/C=C/C(=O)NC(N)=O`, for which the growth in the test with SK-MEL-2 melanoma was 85.2%; in the test on SN12C renal, 101%; in the test on UO-31 renal, 91.5%; in the test with TK-10 renal, 102%; in the test on ACHN renal it was 99.4%; in the test on CAKI-1 renal, 99.2%. Further, the growth in the test on A498 renal was 98.6%; with MOLT-4 leukemia it was 100%; in the test on SR leukemia, 95.9%; with RPMI-8226 leukemia, 103%; in the test with OVCAR-8 ovarian it was 99.5%; with OVCAR-5 ovarian, 98.3%. Further, the growth in the test with OVCAR-4 ovarian was 98.5%; with SK-OV-3 ovarian, 96.2%; in the test with IGROV1 ovarian it was 116%; with OVCAR-3 ovarian, 107%; in the test with HS 578T breast, 107%; in the test on NCI/ADR-RES ovarian, 109%.

As for `Cc1c(O)cnc2nn(-c3ccccc3)c(=N)n12`, the growth in the test on SK-MEL-2 melanoma was 94.7%; with SN12C renal, 97.7%; in the test on UO-31 renal, 94.5%; in the test with TK-10 renal, 109%; in the test with ACHN renal it was 96.7%; with CAKI-1 renal, 102%. Further, the growth in the test on A498 renal was 106%; with MOLT-4 leukemia, 104%; with RPMI-8226 leukemia, 113%; in the test with OVCAR-8 ovarian, 103%; in the test with OVCAR-5 ovarian, 106%; in the test on OVCAR-4 ovarian it was 95.8%. Also, the growth with SK-OV-3 ovarian is 108%; in the test with IGROV1 ovarian, 113%; with OVCAR-3 ovarian, 113%; in the test on HS 578T breast, 127%; in the test on NCI/ADR-RES ovarian, 108%.

For the molecule `CCCC[P+](c1ccccc1)(c1ccccc1)c1ccccc1`, the growth is 75.7% in the test with SK-MEL-2 melanoma; 60.1% with SN12C renal; 86.9% in the test on UO-31 renal; 74.8% with TK-10 renal; 84.9% with ACHN renal; 75.5% in the test on A498 renal. Moreover, the growth was 59.1% with MOLT-4 leukemia; 41.2% with SR leukemia; 43.4% in the test on OVCAR-8 ovarian; 62.6% in the test on OVCAR-5 ovarian; 87.2% in the test on SK-OV-3 ovarian; 49.1% with IGROV1 ovarian. For the same molecule, the figures for the growth in the test on OVCAR-3 ovarian, in the test on HS 578T breast and with NCI/ADR-RES ovarian were 43.5%, 80.2% and 106%, respectively.

As to `CC(C)(N)COS(=O)(=O)O`, the growth is 117% in the test with SK-MEL-2 melanoma; 93.6% in the test on SN12C renal; 100% in the test with UO-31 renal; 115% with TK-10 renal; 114% in the test with ACHN renal; 103% with CAKI-1 renal. For the same molecule, the growth in the test with A498 renal is 113%; in the test on MOLT-4 leukemia, 96.9%; with SR leukemia, 103%; in the test with RPMI-8226 leukemia, 102%; in the test with OVCAR-8 ovarian it was 102%; in the test on OVCAR-5 ovarian, 107%. In addition, the growth in the test on OVCAR-4 ovarian is 105%; with SK-OV-3 ovarian it was 96.5%; with IGROV1 ovarian, 108%; in the test on OVCAR-3 ovarian, 104%; with HS 578T breast, 99.8%; in the test on NCI/ADR-RES ovarian it was 114%.

For the molecule `CCOC(=O)C1=C(Nc2ccc(Br)cc2)C(=O)N(CC)C1`, the growth was 124% with SK-MEL-2 melanoma; 86% in the test on SN12C renal; 84.1% in the test with UO-31 renal; 101% with TK-10 renal; 92.4% with ACHN renal; 88.2% in the test with CAKI-1 renal. Also, the growth in the test with MOLT-4 leukemia was 103%; in the test on SR leukemia, 97.7%; in the test with RPMI-8226 leukemia, 99.7%; in the test with OVCAR-8 ovarian, 95.7%; in the test with OVCAR-5 ovarian, 91%; in the test on OVCAR-4 ovarian, 93.7%. Further, the growth in the test with IGROV1 ovarian was 93.1%; in the test on OVCAR-3 ovarian it was 110%; in the test on HS 578T breast it was 97.4%; with NCI/ADR-RES ovarian it was 93.3%.

Regarding `CC1CC(O)C2C3(C)CCCC2(COC3=O)C12CCC1(CCOC1=O)O2` (configuration not stated), the growth with SK-MEL-2 melanoma is 117%; with SN12C renal it was 113%; in the test on UO-31 renal, 93.3%; in the test on TK-10 renal it was 114%; in the test on CAKI-1 renal, 94.7%; with A498 renal, 71%. The growth was 104% in the test with CCRF-CEM leukemia; 114% with MOLT-4 leukemia; 114% with SR leukemia; 117% with RPMI-8226 leukemia; 127% in the test on OVCAR-8 ovarian; 104% in the test with OVCAR-5 ovarian. Further, the growth in the test on OVCAR-4 ovarian was 103%; in the test with SK-OV-3 ovarian it was 105%; in the test with IGROV1 ovarian, 113%; with OVCAR-3 ovarian, 110%; in the test on HS 578T breast it was 99%; in the test on NCI/ADR-RES ovarian, 111%.

As for `COC(=O)c1ccccc1N(C)C`, the growth was 99.4% with SK-MEL-2 melanoma; 103% with SN12C renal; 87.5% with UO-31 renal; 94.8% in the test with TK-10 renal; 113% in the test on ACHN renal; 96.2% in the test on CAKI-1 renal. The growth was 95.5% in the test with CCRF-CEM leukemia; 90.1% with MOLT-4 leukemia; 78.2% in the test on SR leukemia; 100% in the test on RPMI-8226 leukemia; 105% in the test with OVCAR-8 ovarian; 114% with OVCAR-5 ovarian. The growth in the test with OVCAR-4 ovarian was 101%; in the test on SK-OV-3 ovarian, 95.7%; in the test on IGROV1 ovarian, 106%; in the test with OVCAR-3 ovarian it was 106%; with HS 578T breast, 105%; with NCI/ADR-RES ovarian it was 101%.

For the molecule `CC(C)(C)n1nc(C2CC2)c(Br)c1NC(=O)c1ccccc1F`, the growth with SK-MEL-2 melanoma is 103%; in the test with SN12C renal it was 102%; with UO-31 renal it was 91.5%; with TK-10 renal, 103%; with ACHN renal it was 101%; with CAKI-1 renal it was 80.8%. The growth with A498 renal is 101%; in the test with MOLT-4 leukemia, 93.3%; with RPMI-8226 leukemia it was 96.7%; with OVCAR-8 ovarian it was 101%; in the test with OVCAR-5 ovarian, 104%; in the test with OVCAR-4 ovarian it was 87.1%. In addition, the growth in the test on SK-OV-3 ovarian is 94.5%; with IGROV1 ovarian, 99.3%; with OVCAR-3 ovarian it was 117%; in the test on HS 578T breast, 94.9%; in the test with NCI/ADR-RES ovarian, 103%.

For `COc1cccc(/C=N/NC(=S)NC2CC3CCC2C3)c1O` (configuration not stated), the growth was 69% in the test with SK-MEL-2 melanoma; 57.9% with SN12C renal; 21.8% in the test on UO-31 renal; 88.3% in the test with TK-10 renal; 32.1% in the test on ACHN renal; 38.2% in the test with CAKI-1 renal. Moreover, the growth in the test with A498 renal is 51.9%; in the test with CCRF-CEM leukemia, 29.1%; in the test on SR leukemia it was 3.68% (active); in the test on RPMI-8226 leukemia, 46.8%; in the test with OVCAR-8 ovarian, 40.5%; with OVCAR-5 ovarian it was 85.1%. In addition, the growth is 19.2% in the test with OVCAR-4 ovarian; 46.2% in the test on SK-OV-3 ovarian; 67% with IGROV1 ovarian; 6.8% (active) in the test with OVCAR-3 ovarian; 25.8% in the test with HS 578T breast; 15.4% in the test on NCI/ADR-RES ovarian.
